{"source": "PubChem BioAssay AID641", "about": "(Vanderbilt High Throughput Screening Facility, 2007)", "note": "The whole screen tested about 58,000 compounds, of which about 3,400 (5.9%) were called active.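 The calls were made as follows: active = luminescence count or its row- and column-corrected plate score outside the 99.7% band of the plate's sample wells, on either side; inactive = the rest.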 Many of the other results were omitted from the sample, so actives are more common in it than they were."}
{"target": "D(1A) dopamine receptor (Homo sapiens) (UniProt P21728)", "sequence (P21728 whole entry, looked up)": "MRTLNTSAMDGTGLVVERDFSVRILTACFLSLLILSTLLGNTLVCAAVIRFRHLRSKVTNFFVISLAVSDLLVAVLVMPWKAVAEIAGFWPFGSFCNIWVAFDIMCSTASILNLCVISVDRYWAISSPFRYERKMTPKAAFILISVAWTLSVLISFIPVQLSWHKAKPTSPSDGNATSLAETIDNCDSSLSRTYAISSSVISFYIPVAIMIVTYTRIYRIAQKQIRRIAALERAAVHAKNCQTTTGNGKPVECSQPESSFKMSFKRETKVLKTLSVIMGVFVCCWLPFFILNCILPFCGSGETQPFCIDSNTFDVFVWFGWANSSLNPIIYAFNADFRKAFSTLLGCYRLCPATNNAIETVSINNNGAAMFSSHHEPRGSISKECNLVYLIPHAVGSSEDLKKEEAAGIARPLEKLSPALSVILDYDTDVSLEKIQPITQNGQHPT", "test": "D1 CRE-luciferase signal change, two-sided – cell-based, HEK293 D1, dopamine EC30, D1 allosteric modulator project, primary screen (AID 641)", "conditions": "dopamine EC30 potentiation, at 10 µM, actives deviate in either direction"}
{"compound": "Cc1ccc2c(c1)C1CN(C)CCC1N2C(=O)Cn1nnc(-c2ccccc2F)n1", "note": "(stereo not given)", "B-score": "-3.16 (active)"}
{"compound": "CCc1cccc2c(C#N)cn(CC(=O)N3CCOCC3)c12", "B-score": "-1.07 (inactive)"}
{"compound": "Cc1cc(N2C(=O)C3CCCN3C2c2ccc(Cl)c(Cl)c2)no1", "note": "(stereo not given)", "B-score": "1.04 (inactive)"}
{"compound": "CC(=C1C(=O)c2ccccc2C1=O)N1CCN(CCN=Cc2c(O)n(C)c(=O)n(C)c2=O)CC1", "B-score": "-0.0144 (inactive)"}
{"compound": "CCC(=NCCCO)c1c(O)n(-c2ccc(OC)cc2)c(=O)[nH]c1=O", "B-score": "-0.508 (inactive)"}
{"compound": "CCCC(C)n1[nH]c(=O)c2c1NC(=O)CSC2c1ccc(OC)c(OC)c1", "note": "(stereo not given)", "B-score": "0.346 (inactive)"}
{"compound": "CCOP(=S)(OCC)SCOC(=O)NCC(=O)OC", "B-score": "1.46 (inactive)"}
{"compound": "C=Cn1ccnc1P(=S)(c1cc(N(CC)CC)ns1)c1nccn1C=C", "B-score": "-0.0508 (inactive)"}
{"compound": "CCOC(=O)C(O)(c1ccc(N)c(OC)c1)C(F)(F)F", "note": "(stereo not given)", "B-score": "-4.69 (active)"}
{"compound": "CCOC(=O)C(O)(c1ccc(NC(=O)c2ccco2)c(OC)c1)C(F)(F)F", "note": "(stereo not given)", "B-score": "0.817 (inactive)"}
{"compound": "N[C@@H](Cc1c[nH]c2ccccc12)c1nnc(SCc2c(F)cccc2Cl)o1", "B-score": "-0.133 (inactive)"}
{"compound": "CC(=NC1CCN(Cc2ccccc2)CC1)c1c(O)n(C)c(=O)n(C)c1=O", "B-score": "0.191 (inactive)"}
{"compound": "CCN(CC)CCOC(=O)c1cc2cc(COC)ccc2o1", "B-score": "0.407 (inactive)"}
{"compound": "CCC(=NCc1ccco1)c1c(O)n(Cc2ccccc2)c(=O)[nH]c1=O", "B-score": "10.9 (active)"}
{"compound": "CCCCCCN=C(CC)c1c(O)n(CCCC)c(=O)[nH]c1=O", "B-score": "2.24 (inactive)"}
